# Data reported in PubChem BioAssay (NCATS).
# Results filed as inconclusive are left out. Activity calls are given as the source filed them. Calls come from the whole dose curve; as a rule, active = well fitted inhibition curve with a large enough effect; inconclusive = small, poorly fitted or top-dose-only effect; inactive = no such curve, though single readings can be large or run the other way.
# Experiment: qHTS Screen of the MIPE 4.0 Collection Against Ewings Sarcoma (TC32) (AID 1259256); note: nearly all actives have a fitted effect of over 45% in size;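 for viability (percent of control): 100% = DMSO-treated cells and 0% = medium-only wells without cells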
# Settings: TC32 Ewing sarcoma viability, CellTiter-Glo, 48 h; series mostly up to 45.8 µM; viability (percent of control): at the top concentration
# Procedure, shortened: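 Here, cells in 5% FBS RPMI were exposed for two days (48 h) to compound dilutions added four hours after plating. ATP-based CellTiter-Glo luminescence measured viability, normalized to vehicle and no-cell blanks.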
# Potency is the fitted concentration of half-maximal effect.
Structure (SMILES),Potency,viability (percent of control)
CN1CCN(c2cccc(Nc3nc4c(-c5ccc(S(C)(=O)=O)cc5)cccn4n3)c2)CC1,2.35 µM (active),–
CC1=C(C(=O)Nc2cc3cn[nH]c3cc2F)C(c2ccc(C(F)(F)F)cc2)CC(=O)N1 (stereo not given),–,99.3% (inactive)
CCC(c1ccc(O)cc1)C(CC)c1ccc(O)cc1 (stereo not given),1.48 µM (active),–
COc1cc(C=CC(=O)O)ccc1O,–,109% (inactive)
COc1ccc(C=CC(=O)Nc2ccccc2C(=O)O)cc1OC,–,95.6% (inactive)
CN(C)c1nc(Cc2ccc(NC(=O)c3ccc(C(F)(F)F)cc3)cc2)nc(N(C)C)c1CC(=O)O,–,112% (inactive)
O=C1C(c2c(O)[nH]c3ccccc23)=Nc2ccccc21,29.6 µM (active),–
Cc1ccccc1C(C(=O)NC1CCCCC1)N(C(=O)CNc1ccc(C#N)cc1)c1cccc(F)c1 (stereo not given),–,106% (inactive)
CNC1CCC(N(Cc2cccc(-c3ccncc3)c2)C(=O)c2sc3ccccc3c2Cl)CC1 (stereo not given),20.9 µM (active),–
C[C@@H]1CC=CC=CC=CC=C[C@@H](O[C@@H]2O[C@H](C)[C@@H](O)[C@H](N)[C@H]2O)C[C@@H]2O[C@](O)(C[C@@H](O)C[C@@H]3O[C@@H]3C=CC(=O)O1)C[C@H](O)[C@@H]2C(=O)O,14.8 µM (active),–
CC(C)[C@H](O)C(=O)N[C@@H](C)C(=O)N[C@@H]1C(=O)N(C)CCc2ccccc21,–,110% (inactive)
C[C@@]1(C(=O)Nc2ccc(F)nc2)CCCN1c1nc(Nc2cc(C3CC3)[nH]n2)c2cccn2n1,0.418 µM (active),–
COc1cc2nccc(Oc3ccc(NC(=O)Nc4ccc(F)cc4F)c(F)c3)c2cc1OC,6.62 µM (active),–
Cc1cn([C@@H]2C[C@@H](O)[C@H](CO)O2)c(=O)[nH]c1=O,–,106% (inactive)
COc1ccc2ccc(=O)oc2c1CC=C(C)C,–,136% (inactive)
CCN1CCN(c2ccc(Nc3cc(N(C)C(=O)Nc4c(Cl)c(OC)cc(OC)c4Cl)ncn3)cc2)CC1,–,95.6% (inactive)
CN(C)N=Nc1nc[nH]c1C(N)=O,–,102% (inactive)
C=CC[N+]1([C@H]2C[C@H]3[C@@H]4CC[C@H]5C[C@H](O)[C@@H](N6CCOCC6)C[C@]5(C)[C@@H]4CC[C@]3(C)[C@H]2OC(C)=O)CCCC1,–,104% (inactive)
CN[C@H]1[C@@H](O[C@@H]2[C@H](O[C@@H]3[C@@H](O)[C@@H](O)[C@@H](N=C(N)N)[C@@H](O)[C@@H]3N=C(N)N)O[C@H](C)[C@@]2(O)C=O)O[C@@H](CO)[C@@H](O)[C@H]1O,–,127% [at 15.3 µM] (inactive)
O=C(c1ccc(F)c(F)c1Nc1ccc(I)cc1F)N1CC(O)([C@H]2CCCCN2)C1,20.9 µM (active),–
COc1cc(N2CCN(C)CC2)ccc1Nc1nc(N)c(C(=O)c2c(Cl)cccc2Cl)s1,10.5 µM (active),–
CC(C)(F)C[C@H](N[C@@H](c1ccc(-c2ccc(S(C)(=O)=O)cc2)cc1)C(F)(F)F)C(=O)NC1(C#N)CC1,18.7 µM (active),–
Cc1ccc(C(=O)N(CCCN)[C@@H](c2oc3cc(Cl)ccc3c(=O)c2Cc2ccccc2)C(C)C)cc1,–,110% (inactive)
FC(F)(F)c1ccc(C=Cc2nc(COc3ccc(CCCCn4ccnn4)cc3)co2)cc1,0.0332 µM (active),–
C[C@H](CCC(=O)O)[C@H]1CC[C@H]2[C@H]3[C@@H](CC[C@]12C)[C@@]1(C)CC[C@@H](O)C[C@H]1C[C@@H]3O,–,113% (inactive)
